# Many of the other results were omitted from the sample, so hits are more common in it than they were.
# Dicer processing = inhibitors of human Dicer processing of pre-microRNA. z-score at 25 µM. 47,000 tested, 6% active. cat-ELCCA pre-miR-21 Dicer processing, chemiluminescence; stronger effect = higher value. Q9UPY3. AID 1347074; in the data active = z-score above about 3, passing the limit was not always enough;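 note: plate controls were vehicle for no effect and no enzyme for full effect; higher signal means more uncleaved substrate so more Dicer inhibition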
# Starred values were filed as active, the others as inactive.
SMILES,Dicer processing
CN(CCc1ccccn1)Cc1ccccn1,-1
Cc1cc(NC(=O)NCCNc2ncccc2C(F)(F)F)c(C(F)(F)F)o1,-3.1
O=C1CCCc2nc(N3CCN(c4ccc(F)cc4)CC3)ncc21,-1.2
COC(=O)c1cnc(Nc2ccccc2C)c([N+](=O)[O-])c1,-1.2
COc1ccc(-c2cc3ccccc3c(=O)o2)cc1,-0.62
Nc1ccc(CCc2nc3ccccc3[nH]2)cc1,6.5*
Cn1c(=O)c2c(nc(NCc3ccco3)n2C)n(C)c1=O,-2.1
CSc1ncnc2c1nnn2Cc1ccccc1,-0.78
CCN(CC)S(=O)(=O)c1ccc(Br)c2nsnc12,4.6
CCOC(=O)c1ccc(N2CC3CCCCN3C2c2cccc(OC)c2O)cc1 (stereo unspecified),-0.3
COc1ccc(/C(O)=C2/C(=O)C(=O)N(CCN3CCOCC3)C23C(=O)N(C)c2ccccc23)cc1 (stereo unspecified),3.5*
CC1=C(C#N)C(c2ccccc2OC(C)C)C2=C(CC(c3ccc(Cl)cc3)CC2=O)N1 (stereo unspecified),-0.31
COC(=O)c1ccc(C(F)(F)C(F)(F)c2ccc(C(=O)OC)cc2)cc1,0.5
CC(C)CNc1nc(Oc2ccc(=O)n(-c3ccccc3)n2)nc(N2CCOCC2)n1,3.6*
N=c1scc(-c2ccc(Cl)cc2)n1-c1ccccc1N1CCOCC1,0.25
CC1=CC(C)(C)N2C(=O)C(=O)c3cc(OC(=O)c4ccccc4Br)cc1c32,1.7
Cn1c(=O)c2c(-c3ccccc3)n(C(CO)(CO)CO)cc2n(C)c1=O,0.81
Cc1sc2c(c1C)C(=O)/C(=C\Nc1ccccn1)S(=O)(=O)N2C,0.25
CN(C)/C=C1\N=C(c2cccnc2Oc2ccc(Cl)cc2)OC1=O,19*
O=C(Nc1cc(Cl)cc(Cl)c1)Nc1cc(-c2cccs2)[nH]n1,-3.4
CCCCOC(=O)C1=C(C)NC2=C(C(=O)CC(C)(C)C2)C1c1ccc(OC)c(OC)c1 (stereo unspecified),0.33
COc1ccc(C2C(C#N)=C(N)Oc3n[nH]c(C)c32)cc1O (stereo unspecified),-3.2
COC(=O)c1nn(-c2ccccc2)c(=O)c2c(NC(C)=O)sc(C)c12,-1.5
CSc1nn(-c2ccccc2)c(-c2ccc(OC(F)(F)F)cc2)c1C#N,-3.3
Cc1cccc(NC(c2ccccc2C)c2ccc3ccc(C)nc3c2O)n1 (stereo unspecified),5.3*
SMILES,Dicer processing
CCOC(=O)CSc1nc(-c2ccc(F)cc2)cc(C(F)(F)F)c1C#N,3.2*
CCOCCOC(=O)C1=C(C)NC2=C(C(=O)CC(C)(C)C2)C1c1ccc(OC)c(OC)c1 (stereo unspecified),-0.53
Cn1c(-c2ccc(Cl)cc2)cnc1NCc1ccc(F)cc1F,3.3*
CC(C)c1ccc2oc(-c3ccc(N)cc3)nc2c1,2.5
C=CCOC(=O)n1c(SC)nc2ccccc21,3.1*
c1ccc(-c2csc3ncnc(NC4CCCCC4)c23)cc1,-0.92
Cc1sc2ncnc(SCC(=O)c3ccccc3F)c2c1C,-1
Nc1ccc(Cc2nc3ccc(C(=O)O)cc3[nH]2)cc1,1.7
CCOc1ccc(S(=O)(=O)Nc2c(C)n(C)n(-c3ccccc3)c2=O)cc1,0.71
CCOC(=O)c1sc(=S)n(C)c1C,2.9
CN(C)/C=C1\SC(=O)N(c2ccccc2)C1=O,2.9
CC1CCN(Cc2c(O)ccc3ccccc23)CC1,1.6
CC(=O)OCC(=O)[C@@]1(O)CC[C@H]2[C@@H]3CCC4=CC(=O)CC[C@]4(C)C3(F)[C@@H](O)C[C@@]21C (stereo partly specified),-0.2
Cc1ccc(C2Nn3c(C)nnc3SC2C(=O)Nc2ccc(Br)cc2Cl)cc1 (stereo unspecified),-0.78
CC1CCN(S(=O)(=O)c2ccc3[nH]c(=O)[nH]c3c2)CC1,0.37
O=C(O)CNC(=O)c1ccccc1Cl,-0.37
c1ccc(-c2nc3ccccc3nc2-c2ccccn2)nc1,-1.2
Cc1cccc(Cn2nc(C(C)(C)C)cc2-c2nnc(SCC(=O)c3ccccc3)o2)c1,41
Cc1ccc2c(c1)C(O)(CC(=O)c1ccc3ccccc3c1)C(=O)N2 (stereo unspecified),0.61
O=C(Nc1ccccc1)c1ccc2ccccc2c1O,0.47
Cc1nnc(SCC(=O)Nc2ccc(F)cc2F)s1,0.78
O=C1OC(c2ccccc2)=N/C1=C\c1cccc([N+](=O)[O-])c1,1.7
COc1cc(C2Nc3ccccc3-c3nnc(SC)nc3O2)ccc1O (stereo unspecified),27
CC(C)(Oc1ccc(Cl)cc1)C(=O)N1CCC2(CC1)NC(=O)c1ccccc1O2,-0.43

# Assay outcomes: PubChem BioAssay, Center for Chemical Genomics, University of Michigan
